Compound activity as filed in PubChem BioAssay.
Tb PYK inh: qHTS of Trypanosoma Brucei Inhibitors | pyruvate kinase (Trypanosoma brucei), Q57TT1 | TbPYK enzyme, Kinase-Glo Plus ATP luminescence, 45 min | Potency, µM (series often up to 76.8 µM), hits mostly inhibitors | 410,000 tested, 0.12% active | AID 624173, 2012; active means well fitted curve in the direction sought with a large enough effect; inconclusive means small, poorly fitted or top-dose-only effect, or another doubt; inactive means no such curve, though single readings can be large; an effect the other way counts as inactive or inconclusive; further: nearly all actives have a fitted effect of over 50% in size
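Luminescence from Kinase-Glo Plus, added after a 45-minute room-temperature reaction, served as the end-point read-out. The enzyme and substrate were preincubated with compound before ADP (130 uM final) initiated turnover. Concentration-effect curves came from normalized qHTS data.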
LmPK inh: qHTS Assay for Inhibitors of Leishmania Mexicana Pyruvate Kinase (LmPK) | AID 1721, 2009 | 290,000 tested, 0.37% active | Potency, µM (series often up to 57.5 µM), most hits filed as inhibitors | purified LmPK, Kinase-Glo ATP luminescence, 1 h | Q27686; active means well fitted curve in the direction sought with a large enough effect; inconclusive means small, poorly fitted or top-dose-only effect, or another doubt; inactive means no such curve, though single readings can be large; an effect the other way counts as inactive or inconclusive
Target sequence (Q27686 whole entry, looked up): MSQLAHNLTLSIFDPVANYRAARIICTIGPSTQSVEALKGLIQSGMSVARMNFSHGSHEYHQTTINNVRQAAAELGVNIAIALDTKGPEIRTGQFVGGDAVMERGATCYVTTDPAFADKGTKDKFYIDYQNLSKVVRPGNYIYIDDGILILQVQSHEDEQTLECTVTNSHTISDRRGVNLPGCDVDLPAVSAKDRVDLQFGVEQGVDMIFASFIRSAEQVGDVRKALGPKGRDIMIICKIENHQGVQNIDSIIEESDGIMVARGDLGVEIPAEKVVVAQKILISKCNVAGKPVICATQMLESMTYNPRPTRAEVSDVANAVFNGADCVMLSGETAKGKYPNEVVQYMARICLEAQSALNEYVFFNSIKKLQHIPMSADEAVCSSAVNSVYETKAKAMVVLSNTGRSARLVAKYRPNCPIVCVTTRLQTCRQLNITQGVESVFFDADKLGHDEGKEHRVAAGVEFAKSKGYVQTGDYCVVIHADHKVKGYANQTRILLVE
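qHTS format; LmPK 0.1 nM; substrates PEP 0.5 mM and ADP 0.1 mM. One-hour room-temperature incubation, then coupled luciferase luminescence; 0.5 nM enzyme wells mark activation.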
SARS PLpro yeast: qHTS of Yeast-based Assay for SARS-CoV PLP | S. cerevisiae expressing SARS-CoV PLpro, growth rescue | 330,000 tested, 0.19% active | Potency, µM (top dose mostly 32.9 µM), most hits filed as activators | AID 485353, 2010; further: nearly all actives have a fitted effect of over 55% in size
CHX counter: Cycloheximide Counterscreen for Small Molecule Inhibitors of Shiga Toxin; cell reporter, cycloheximide protein synthesis inhibition counterscreen; max response, %; 300,000 tested, 12% active; AID 2314, 2010; in the data active means max response mostly above about 13%, no sharp cut-off; inactive means mostly below about 14%; further: read at 38.3 µM for the half of the compounds with a filed dose
Shiga inhibitor: A qHTS for Small Molecule Inhibitors of Shiga Toxin; Vero cells, Shiga toxin protein synthesis inhibition reporter; inhibition, % at 38.7 µM; 290,000 tested, 9.2% active; in the data active means inhibition mostly above about 28%, no sharp cut-off; inactive means mostly below about 43%
NS1 inh: qHTS Assay for Inhibitors of Influenza NS1 Protein Function; Potency, µM (doses to about 46.1 µM); 270,000 tested, 0.4% active; AID 2326, 2010; further: actives are rising curves; nearly all actives have a fitted effect of over 50% in size
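Recovery from NS1-induced slow growth read by OD600 in budding yeast switched to galactose assay medium (pH 6.0, -URA) at 1:100 dilution. Compound 23 nl per well; the matching strain lacking NS1 serves as control.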
Flu NS1 inh: Assay for Inhibitors of Influenza NS1 Protein Function: Hit Validation; shares compounds with NS1 inh; influenza NS1 function cell assay, 15-point titration; activity change, negative = inhibition, % at 32.9 µM; 1,400 tested, under 10 active; AID 492980, 2010
Of the large screens only hits and unclear results are named; the others gave an inactive call (follow-up assays come after a bar, where shown). This is one part of a sample in which hits are shown more often than they occur. Unless noted, the call rests on the fitted dose curve.

Cc1ccc(CNC(=O)c2cc(=O)c3cc(C)cc(C)c3o2)cc1	none (no result: LmPK inh, SARS PLpro yeast, CHX counter, Shiga inhibitor, NS1 inh)
N#CCC(=O)N/N=C/c1ccc(N2N=C(c3ccccc3)CC2c2ccccc2)cc1 (stereo unspecified)	CHX counter 10, NS1 inh 1.1µM | Flu NS1 inh inactive
Cc1nc2ccc(NC(=O)Cc3c(F)cccc3Cl)cc2s1	CHX counter 31, Shiga inhibitor 53, NS1 inh 4µM | Flu NS1 inh inactive
O=C(/C=C1\NC2(CCCC2)Cc2ccccc21)C(=O)N/N=C/c1ccc(O)c(O)c1	NS1 inh 18µM | Flu NS1 inh inactive
COc1cc(/C=N/NC(=O)c2cc3ccccc3cc2O)ccc1OCCN1CCCCC1	CHX counter 42, Shiga inhibitor active, NS1 inh 11µM | Flu NS1 inh inactive
O=C(O)CSc1ncccn1	none (no result: NS1 inh)
O=C(CNC(=O)c1cccs1)OCC(=O)c1ccc([N+](=O)[O-])cc1	none
CC(C)(C)c1ccc(/C=N/Nc2ccc(C(=O)O)cc2)cc1	none
COc1cc(NCCCn2ccc(NC(=O)OCc3ccccc3)nc2=O)cc(OC)c1OC	none (no result: LmPK inh, SARS PLpro yeast, CHX counter, Shiga inhibitor, NS1 inh)
Cn1c(SCC(=O)c2ccccc2)nnc1-c1cccs1	CHX counter 25, Shiga inhibitor 86, NS1 inh inconclusive | Flu NS1 inh inactive
Clc1ccc(-c2csc(N/N=C/c3cccnc3)n2)c(Cl)c1	none
COc1cccc(/C=C2\C(=O)N(c3cccc(C)c3)C(=O)c3ccccc32)c1	NS1 inh inconclusive | Flu NS1 inh inconclusive
O=C(COc1ccccc1)N1CCN(C(=O)c2ccccc2F)CC1	none
CC1CC(C)CN(C(=S)SCc2nc(N)nc(Nc3ccccc3)n2)C1 (stereo unspecified)	none
CCCCC(=O)Nc1ccc2c(c1)nc1n2CCSC1	CHX counter 27, Shiga inhibitor 65, NS1 inh 8.9µM | Flu NS1 inh inactive
O=C(O)C1CC=CCC1C(=O)NCCc1csc(-c2ccccc2)n1 (stereo unspecified)	none
Cc1ccc(NC(=O)c2ccc(NCc3ccc(F)cc3)nc2)cc1	none
CCc1ccc(NC(=O)CSc2nc(C)cc(COC)c2C#N)cc1	none (no result: LmPK inh, SARS PLpro yeast, CHX counter, Shiga inhibitor, NS1 inh)
C=C(C)C(=O)OCCOCC	none (no result: Tb PYK inh, LmPK inh, SARS PLpro yeast, NS1 inh)
COc1ccccc1C1N(c2ccc(Cl)cc2)C(=O)C2CCCN21 (stereo unspecified)	NS1 inh 11µM | Flu NS1 inh inactive
Cc1ccc(NC(=O)C(Nc2cccc(C)c2)c2ccccc2)cc1 (stereo unspecified)	CHX counter 22, NS1 inh inconclusive | Flu NS1 inh inconclusive
Cc1ccc2scc(N3CCCCC3)c(=O)c2c1	none (no result: LmPK inh, SARS PLpro yeast, CHX counter, Shiga inhibitor, NS1 inh)
CCOC(=O)C1(Cc2cccc(OC)c2)CCCN(C(=O)CCN2CCCO2)C1 (stereo unspecified)	CHX counter 57, Shiga inhibitor 148, NS1 inh inconclusive | Flu NS1 inh inactive
COc1ccc(Nc2nc(NCc3ccco3)nc(N/N=C/c3ccc(O)cc3)n2)cc1	CHX counter 16, Shiga inhibitor 70, NS1 inh 11µM | Flu NS1 inh inconclusive
COC(=O)c1ccc(C2C(C(=O)Nc3ccc(C)cc3C)=C(C)Nc3ncnn32)cc1 (stereo unspecified)	NS1 inh 22µM | Flu NS1 inh inactive
CNC(=O)c1[nH]cnc1C(=O)N[C@@H](Cc1ccccc1)C(=O)OCc1ccccc1	none
c1ccc(-c2nnc(CN3CCCc4ccccc43)o2)cc1	CHX counter 16, NS1 inh inconclusive | Flu NS1 inh inconclusive
Cc1cnn(-c2cc(N/N=C/c3cccc(F)c3)ncn2)c1	none
O=Cc1cn(Cc2ccc([N+](=O)[O-])cc2)c2ccccc12	NS1 inh inconclusive
CCOC(=O)N1CCC(c2nc(C)sc2C(=O)O)CC1	NS1 inh inconclusive | Flu NS1 inh inactive
COc1cc(C2C3C(=O)N(Cc4ccccc4)C(=O)C3ON2c2ccccc2)cc(OC)c1OC (stereo unspecified)	NS1 inh 11µM | Flu NS1 inh inconclusive
